# Records with an inconclusive call do not appear. Where a call stands in place of a potency, no number is given. The source made the active and inactive calls. Unless noted, calls follow the shape of the dose curve; as a rule, active = well fitted curve in the direction sought with a large enough effect; inconclusive = small, poorly fitted or top-dose-only effect, or another doubt; inactive = no such curve, though single readings can be large; an effect the other way counts as inactive or inconclusive.
# What was measured:
# [1] = AP1 Signaling Pathway (AID 357; active = well fitted curve in either direction with a large enough effect, not every such curve was filed as active;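 also: ME-180 reporter cells stimulated with EGF at its EC50 level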); settings: ME-180 (cervical carcinoma) AP-1-bla reporter, EGF-induced, beta-lactamase ratio, 5 h; at 38 µM (top of the series)
# How it was run: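 First, ME-180 AP-1-bla cells were cultured overnight at 37 °C in low-serum Opti-MEM. Next, titrated compounds with EC50 EGF were incubated 5 hours. Finally, CCF4 was added for 2.5 hours and the 460/530 nm ratio recorded.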
# [2] = NFAT Signaling Pathway (AID 444; active = well fitted curve in either direction with a large enough effect, not every such curve was filed as active;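 also: carbachol stimulus at about its EC50 of 1 µM final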); settings: Jurkat NFAT-bla M1, carbachol, beta-lactamase ratio, 5 h; at 38 µM (top of the series)
# How it was run: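 Jurkat cells carrying an NFAT-driven β-lactamase reporter and co-transfected muscarinic M1 receptor were treated with compound plus carbachol (1 uM final, an EC50 level) for 5 h at 37 °C. CCF4 loading followed for 1 h at RT; 460/530 nm ratio gave %activity.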
# [3] = target: Glucocorticoid receptor (Homo sapiens) (UniProt P04150); experiment: GR-GFP Redistribution (AID 450;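 active = compounds whose dose series gives a full or clear partial fitted curve of increased nuclear translocation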; also: potency is read from the fitted curve at half-maximal effect); settings: U2OS GR-GFP nuclear translocation, laser cytometry, 2 h
# [4] = target: Glucocorticoid receptor (Homo sapiens) (UniProt P04150); experiment: GR-EFC Redistribution (AID 451; calls by dose curve; also: potency is read from the fitted curve at half-maximal effect); settings: CHO-K1 GR-EFC translocation, beta-gal luminescence, 2 h
# How it was run: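 CHO-K1 cells stably expressing nuclear-localized β-gal enzyme acceptor and GR fused C-terminally to the enzyme donor fragment; ligand-driven nuclear translocation restores β-gal by complementation. Compounds titrated up to 46 uM final, 2 h at 37 °C; luminescence read.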
# [5] = target: Mitogen-activated protein kinase 10 (Mus musculus) (UniProt Q61831); experiment: JNK3 AlphaScreen Assay (AID 530; active = well fitted curve in either direction with a large enough effect, not every such curve was filed as active;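 also: kinase came from lysate of stimulated human HepG2 cells; signal reports phosphorylation of biotinylated GST-cJun 1-79 at Ser73 with 10 µM ATP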)
# How it was run: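 Biotinylated GST-cJun(1-79) served as substrate for JNK3 in HepG2 lysates stimulated with IL-1beta and TNF-alpha. ATP was 10 uM final, pH 7.6. Ser73 phosphorylation was quantified by AlphaScreen (680 nm excitation).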
# [6] = target: 3',5'-cyclic-AMP phosphodiesterase 4B (Homo sapiens) (UniProt Q07343); experiment: qHTS Assay for Inhibitors of PDE-IV (AID 607; active = well fitted activation curve with a large enough effect in the main read-out, with a control signal flat, not every such curve was filed as active)
# How it was run: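 The readout is membrane depolarisation from a cAMP-sensing CNG channel, detected with a potential dye at ex 535/em 590. Cells were HEK293-derived (endogenous PDE-IV) at 1000 cells/well, titrated up to 22.9 uM final.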
# [7] = target: Guanine nucleotide-binding protein G(i) subunit alpha-1 (Homo sapiens) (UniProt P63096); experiment: qHTS Assay for Inhibitors of RGS12 GoLoco Motif Activity (Green Fluorophore) (AID 879);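 also: negative values mean loss of peptide binding seen as reduced polarization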
# How it was run: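 A drop in FITC polarization marked displacement of the FITC-tagged RGS12 GoLoco peptide (10 nM) from Gαi1 (50 nM). Compounds were incubated 10 min at room temperature in Tris pH 7.5 buffer containing 150 mM NaCl, 0.1 mM GDP and 0.05% NP40; unlabeled peptide titration served as control.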
# [8] = qHTS Assay for Identification of Small Molecule Agonists for Thrombopoietin (TPO) Signaling Pathway (AID 917)
# How it was run: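 Quantitative HTS for pathway activators: compounds were pin-transferred onto IL-3-starved Ba/F3 cells expressing human TPO receptor, TPO was added at its EC50 (26 pM final), and after 24 hrs at 37 C reporter luciferase was measured.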
# [9] = target: Muscarinic acetylcholine receptor M1 (Rattus norvegicus) (UniProt P08482); experiment: qHTS Assay for Antagonists of Acetylcholine Muscarinic M1 Receptor: Measurement of IP-One Response (AID 944); also: nearly all actives have a fitted effect of over 75% in size
# How it was run: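 Antagonism was measured as loss of carbachol-driven (EC80) IP1 accumulation in CHO cells carrying rat M1, using a homogeneous IP-One TR-FRET kit read at 620 and 665 nm.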
# [10] = target: Pyruvate kinase (Leishmania mexicana) (UniProt Q27686); experiment: qHTS Validation Assay for Inhibitors of Leishmania Mexicana Pyruvate Kinase (AID 945)
# How it was run: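 The enzyme is a highly purified E451W mutant of LmPYK used at 0.2 nM. It converts 0.5 mM PEP and 0.1 mM ADP over 1 h at room temperature; product ATP is quantified by luciferase luminescence relative to DMSO controls.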
# [11] = target: Pyruvate kinase PKM (Homo sapiens) (UniProt P14618); experiment: qHTS Assay for Activators of Human Muscle Pyruvate Kinase (AID 954; active = well fitted curve in the direction sought with a large enough effect, not every such curve was filed as active)
# How it was run: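 PKM2, human, >95% pure, 0.1 nM; PEP 0.5 mM (Km), ADP 0.1 mM; 50 mM imidazole pH 7.2, 50 mM KCl, 0.01% Tween 20, 0.05% BSA; 1 h RT; luciferase luminescence readout.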
# [12] = target: alpha-glucosidase (Oryza sativa, rice) (UniProt Q653V4); experiment: Counterscreen for Glucocerebrosidase Inhibitors: qHTS Assay for Rice alpha-Glucosidase at pH 5.0 (AID 997)
# How it was run: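 Endpoint fluorogenic assay at pH 5.0: compounds (0.7 nM to 77 uM) titrated against 4 nM rice enzyme and 400 uM 4-MU-alpha-glucoside for 20 min at room temperature; NaOH/glycine stop, read ex 365/em 440 nm, Hill-fitted AC50.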
# [13] = Cytometric Cell-Based qHTS for Inhibitors of the mTORC1 Signaling Pathway in MEF (Tsc2-/-, p53-/-) Cells (AID 2660);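 also: Tsc2 and p53 null MEFs carrying empty vector with compound for 24 h; percent of cells above a phospho-rpS6 to PI ratio cutoff in each well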
# How it was run: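 Cells are plated, treated with compound for 24 hrs at 37 degree Celsius, then fixed, blocked and immunostained for phospho-rpS6 Ser235/236. Propidium iodide counterstain follows. Per-well % positive cells is derived from the PI-normalized phospho-S6 signal.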
# [14] = High Content Imaging Cell-Based qHTS for Inhibitors of the mTORC1 Signaling Pathway in MEF (Tsc2-/-, p53-/-) Cells (AID 2666); settings: at 38.3 µM (top of the series);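 also: percent of cells scored positive for phospho-rpS6 Ser235/236 immunostaining by imaging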
# How it was run: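 Inhibition of rpS6 phosphorylation is measured by immunofluorescence imaging in empty-vector Tsc2-/-, p53-/- mouse embryonic fibroblasts after 24 hrs compound exposure at 37 degree Celsius. Results are reported as % positive cells per well.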
# [15] = High Content Imaging Cell-Based qHTS for Inhibitors of the mTORC1 Signaling Pathway in MEF Cells (AID 2667);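 also: Tsc2-/- p53-/- MEFs stably re-expressing wild-type Tsc2 exposed 24 h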
# How it was run: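 Fixed-cell imaging of phospho-S6 (Ser235/236, Alexa-488) after 24 hrs of compound treatment at 37 degree Celsius. Signal was normalized to Hoechst, and thresholds from the highest and lowest wells split cells into % active versus % non-active.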
# [16] = Cytometry Cell-Based qHTS for Inhibitors of the mTORC1 Signaling Pathway in MEF cells (AID 2668);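 also: Tsc2-/- p53-/- mouse embryonic fibroblasts stably re-expressing wild-type Tsc2; percent cells positive for phospho-rpS6 Ser235/236 relative to propidium iodide stain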
# How it was run: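 Pathway inhibition in WT Tsc2-rescued Tsc2-/-, p53-/- MEFs is measured as the Alexa-488 phospho-rpS6 to propidium iodide intensity ratio after 24 hrs of compound at 37 degree Celsius. PI-stained cell number gives viability.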
# [17] = target: Ubiquitin carboxyl-terminal hydrolase 2 (Homo sapiens) (UniProt O75604); experiment: qHTS Validation Assay for Inhibitors of Ubiquitin-specific Protease USP2a Using CHOP2 as the Reporter (AID 463106)
# How it was run: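 Inhibition is expressed relative to NEM as the full-inhibition control, with concentration-response curves classed by fit quality, magnitude and activity. Enzyme (USP2 core, 10nM) meets 25nM Ub-CHOP2 after compound preincubation; readings are taken at 60min.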
# [18] = target: Tumor susceptibility gene 101 protein (Homo sapiens) (UniProt Q99816); experiment: qHTS Validation Assay for Iinhibitors of HIV-1 Budding by Blocking the Interaction of PTAP/TSG101 (AID 485342; calls by dose curve)
# How it was run: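 Fluorescence anisotropy measured PTAP-Tsg101 interaction. Final concentrations were 10 uM protein domain and 50 nM labeled peptide, equilibrated 20 min at room temperature.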
# [19] = qHTS Validation Assay to Find Inhibitors of Chronic Active B-Cell Receptor Signaling (AID 485345; active = well fitted curve in the direction sought with a large enough effect in the main read-out, with a control signal flat, not every such curve was filed as active)
# How it was run: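 TMD8 ABC-DLBCL cells with dox-inducible green luciferase–IκBα fusion and red native luciferase; compounds 46 uM–3 nM, 4 h at 37C with doxycycline in 0.5% FBS IMDM. Green/red ratio normalized to basal and 10 uM MG-132.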
# [20] = target: Beta-2 adrenergic receptor (Homo sapiens) (UniProt P07550); experiment: qHTS validation assay of beta-arrestin-biased ligands of beta2-adrenergic receptor (AID 485366)
# How it was run: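 Compound series up to 46 microM applied to beta2-AR/beta-arrestin Tango cells, 18 hr, 37 degrees C, 5% CO2. Read-out: tTA-driven luciferase luminescence, converted to %Activity; concentration-response curves assigned curve classes.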
# [21] = target: Thioredoxin reductase 1, cytoplasmic (Rattus norvegicus) (UniProt O89049); experiment: qHTS Assay for Substrates of Mammalian Selenoprotein Thioredoxin Reductase 1 (TrxR1) (AID 488772);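 also: a drop in NADPH fluorescence below the no-compound background marks a TrxR1 substrate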
# How it was run: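 In this dual-purpose format, potential substrates are identified from the first fluorescence read after selenite addition, not from the 8-minute delta. Rat enzyme is preincubated with NADPH and then with compound at ~22 deg C.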
# [22] = target: Methanococcus maripaludis chaperonin (MmCpn) (UniProt Q6LX38); experiment: High-Throughput Screening for Modulators of Cytosolic Chaperonin Activity: MmCpn Primary Screen (AID 488978);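 also: 50 nM MmCpn enzyme hydrolysing 30 µM ATP at 37 °C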
# How it was run: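 Measures ATPase turnover of the M. maripaludis chaperonin (50 nM final) against 30 uM ATP over 10 min at 37C, with compound added 5 min beforehand at room temperature. ADP is quantified by HTRF immunodetection.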
# [23] = target: D(1A) dopamine receptor (Homo sapiens) (UniProt P21728); experiment: HTS Assay for Allosteric Agonists of the Human D1 Dopamine Receptor: Primary Screen for Agonists (AID 488981)
# How it was run: (§1)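 Tetracycline-induced HEK293 T-REx cells force-coupled to calcium signalling were incubated overnight at 30 C and dye-loaded at room temperature. Calcium flux over 180 s after compound addition flagged agonists; a further 180 s read after EC20 dopamine flagged potentiators.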
# [24] = target: D(1A) dopamine receptor (Homo sapiens) (UniProt P21728); experiment: HTS Assay for Allosteric Agonists of the Human D1 Dopamine Receptor: Primary Screen for Potentiators (AID 488982)
# How it was run: as §1
# [25] = target: D(1A) dopamine receptor (Homo sapiens) (UniProt P21728); experiment: HTS Assay for Allosteric Agonists of the Human D1 Dopamine Receptor: Primary Screen for Antagonists (AID 488983);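 also: calcium flux response to an EC80 dopamine challenge measured with no-wash dye; nearly all actives have a fitted effect of over 65% in size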
# How it was run: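 In this primary screen, compounds are applied to calcium-dye-loaded HEK293 T-REx cells with force-coupled D1 expression induced overnight at 30 C. An EC80 of dopamine follows the 180 s compound phase, and calcium is monitored for a further 180 s.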
# [26] = Validation screen for small molecules that induce genotoxicity in human embryonic kidney (HEK293T) cells expressing luciferase-tagged ELG1 (AID 493106)
# How it was run: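 In this validation screen, increased ELG1-luciferase signal flags compounds causing genetic stress. HEK293T reporter cells are treated 16 hr (37 °C, 5% CO2), developed with ONE-Glo for 30 min at room temperature, and imaged on a CCD-based reader.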
# [27] = target: ATPase family AAA domain-containing protein 5 (Homo sapiens) (UniProt Q96QE3); experiment: Validation screen for small molecules that inhibit ELG1-dependent DNA repair in human embryonic kidney (HEK293T) cells expressing luciferase-tagged ELG1 (AID 493107);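 also: cells co-treated with the DNA-damaging agent 5-fluorouridine alongside compound; inhibitors lower the ELG1-luciferase luminescence signal; nearly all actives have a fitted effect of over 70% in size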
# How it was run: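 Compounds reducing 5-fluorouridine-driven ELG1-luciferase signal in HEK293T cells were scored; exposure lasted 16 hr at 37 °C with luminescence detected via ONE-Glo.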
# [28] = Nrf2 qHTS screen for inhibitors: Validation (AID 493153; active = well fitted inhibition curve with a large enough effect in the main read-out, with a control signal flat, not every such curve was filed as active;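 as to activity change, negative = inhibition: A549 cells with ARE-driven firefly luciferase reporter reporting Nrf2 activity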); settings: viability change: measured here: cytotoxicity max response
# How it was run: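 In this counterscreened reporter format, each well gives two signals: CellTiter-Fluor fluorescence for cytotoxicity and ARE-luciferase luminescence for Nrf2 function. A549 ARE_Fluc cells in 5% FBS OPTI-MEM were exposed to compound titrations for 18-24 h.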
# [29] = qHTS for Inhibitors of Cell Surface uPA Generation: Validation Assay (AID 493164);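 also: RAW 264.7 macrophage cells exposed to compound for 18 h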
# How it was run: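 Compounds are titrated over seven points (2.45 nM–38.3 uM final) onto pre-plated RAW 264.7 cells and incubated for 18 h. Retained intracellular ATP, measured with ATP-Lite, indicates blocked lethal factor entry.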
# [30] = target: Peptidyl-prolyl cis-trans isomerase NIMA-interacting 1 (Homo sapiens) (UniProt Q13526); experiment: qHTS Validation Assay to Find Inhibitors of Pin1 (AID 504536; active = well fitted inhibition curve with a large enough effect in the polarisation, with a control signal flat, not every such curve was filed as active; the % refers to the polarisation)
# How it was run: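 Fluorescence polarization competition: compounds (titration) displace HiFluor-488-labeled Pin1-1b peptide from Pin1 (0.3 uM final) in pH 7.5 HEPES buffer with DTT, 10 min at room temperature; %Activity normalized to no-enzyme wells, curves fitted.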
# [31] = target: Phosphoglycerate kinase, glycosomal (Trypanosoma brucei brucei) (UniProt P07378); experiment: qHTS Validation Assay to Find Inhibitors of Phosphoglycerate Kinase (AID 504547)
# How it was run: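 In TEA buffer (100mM, pH 7.6) containing 5mM MgCl2 and 0.01% Tween-20, the GAPDH-coupled PGK reaction proceeded for 60 minutes at room temperature before a single luminescence reading using Kinase-Glo Plus.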
# D(1A) dopamine receptor (Homo sapiens), sequence (P21728 whole entry, looked up): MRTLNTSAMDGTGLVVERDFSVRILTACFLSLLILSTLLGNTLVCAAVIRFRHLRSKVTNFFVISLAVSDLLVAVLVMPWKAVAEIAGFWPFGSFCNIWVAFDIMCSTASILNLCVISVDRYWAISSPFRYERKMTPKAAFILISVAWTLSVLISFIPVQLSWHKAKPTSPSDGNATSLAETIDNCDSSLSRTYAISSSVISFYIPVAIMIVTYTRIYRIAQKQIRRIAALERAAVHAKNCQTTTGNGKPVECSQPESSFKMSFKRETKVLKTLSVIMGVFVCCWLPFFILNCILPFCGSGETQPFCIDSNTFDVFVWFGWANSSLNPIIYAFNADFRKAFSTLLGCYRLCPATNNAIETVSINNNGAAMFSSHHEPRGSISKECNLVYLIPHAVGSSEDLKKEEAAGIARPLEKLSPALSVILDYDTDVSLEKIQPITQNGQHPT
# Glucocorticoid receptor (Homo sapiens), sequence (P04150 whole entry, looked up, the tested form may be a part): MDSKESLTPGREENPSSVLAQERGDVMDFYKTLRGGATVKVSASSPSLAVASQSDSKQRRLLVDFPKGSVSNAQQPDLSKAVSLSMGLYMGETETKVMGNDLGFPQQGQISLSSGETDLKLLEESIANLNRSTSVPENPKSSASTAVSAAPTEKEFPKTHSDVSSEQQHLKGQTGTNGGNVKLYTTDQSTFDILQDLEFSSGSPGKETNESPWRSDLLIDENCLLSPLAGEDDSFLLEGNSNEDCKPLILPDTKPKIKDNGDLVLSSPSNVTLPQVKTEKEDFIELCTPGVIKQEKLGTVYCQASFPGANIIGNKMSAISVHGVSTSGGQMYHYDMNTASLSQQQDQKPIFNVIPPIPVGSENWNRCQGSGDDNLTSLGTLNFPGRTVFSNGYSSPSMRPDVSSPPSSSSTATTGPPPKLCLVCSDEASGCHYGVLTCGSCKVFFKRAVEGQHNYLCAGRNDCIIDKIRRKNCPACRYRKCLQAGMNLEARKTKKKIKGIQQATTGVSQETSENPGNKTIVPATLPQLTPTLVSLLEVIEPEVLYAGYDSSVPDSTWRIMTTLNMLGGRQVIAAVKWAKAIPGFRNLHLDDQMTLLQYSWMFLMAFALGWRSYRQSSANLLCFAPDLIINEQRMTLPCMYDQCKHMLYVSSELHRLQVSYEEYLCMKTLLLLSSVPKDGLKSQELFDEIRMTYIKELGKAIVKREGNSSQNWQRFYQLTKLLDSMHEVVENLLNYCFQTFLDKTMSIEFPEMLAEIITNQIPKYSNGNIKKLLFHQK
# Thioredoxin reductase 1, cytoplasmic (Rattus norvegicus), sequence (O89049 whole entry, looked up): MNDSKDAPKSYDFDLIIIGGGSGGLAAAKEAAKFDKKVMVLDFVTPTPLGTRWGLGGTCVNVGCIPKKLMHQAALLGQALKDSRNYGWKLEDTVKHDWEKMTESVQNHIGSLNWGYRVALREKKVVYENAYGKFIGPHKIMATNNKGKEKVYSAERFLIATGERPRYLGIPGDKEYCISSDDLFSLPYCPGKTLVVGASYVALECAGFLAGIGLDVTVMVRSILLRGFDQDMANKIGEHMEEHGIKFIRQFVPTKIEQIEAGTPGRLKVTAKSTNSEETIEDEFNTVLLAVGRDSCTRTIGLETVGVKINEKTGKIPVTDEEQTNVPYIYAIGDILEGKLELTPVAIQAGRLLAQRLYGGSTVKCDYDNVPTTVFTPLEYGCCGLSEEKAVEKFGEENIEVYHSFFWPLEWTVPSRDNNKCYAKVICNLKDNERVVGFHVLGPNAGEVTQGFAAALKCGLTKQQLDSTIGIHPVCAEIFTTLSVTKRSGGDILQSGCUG
# Methanococcus maripaludis chaperonin (MmCpn), sequence (Q6LX38 1-543): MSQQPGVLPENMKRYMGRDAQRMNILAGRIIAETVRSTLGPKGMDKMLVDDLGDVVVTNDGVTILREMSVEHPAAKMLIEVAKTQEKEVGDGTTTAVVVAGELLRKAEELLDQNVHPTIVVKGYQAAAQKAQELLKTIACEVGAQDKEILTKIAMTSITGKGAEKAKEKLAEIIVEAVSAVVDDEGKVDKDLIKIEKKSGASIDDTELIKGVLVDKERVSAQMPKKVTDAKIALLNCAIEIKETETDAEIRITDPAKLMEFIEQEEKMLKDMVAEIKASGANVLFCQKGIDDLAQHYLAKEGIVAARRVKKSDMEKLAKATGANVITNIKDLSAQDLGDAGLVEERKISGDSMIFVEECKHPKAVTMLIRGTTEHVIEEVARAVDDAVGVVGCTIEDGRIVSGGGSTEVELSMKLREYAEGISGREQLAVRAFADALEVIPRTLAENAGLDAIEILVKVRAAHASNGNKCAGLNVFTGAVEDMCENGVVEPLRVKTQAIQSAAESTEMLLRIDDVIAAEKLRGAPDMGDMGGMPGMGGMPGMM
# Pyruvate kinase (Leishmania mexicana), sequence (Q27686 2-499 E452W): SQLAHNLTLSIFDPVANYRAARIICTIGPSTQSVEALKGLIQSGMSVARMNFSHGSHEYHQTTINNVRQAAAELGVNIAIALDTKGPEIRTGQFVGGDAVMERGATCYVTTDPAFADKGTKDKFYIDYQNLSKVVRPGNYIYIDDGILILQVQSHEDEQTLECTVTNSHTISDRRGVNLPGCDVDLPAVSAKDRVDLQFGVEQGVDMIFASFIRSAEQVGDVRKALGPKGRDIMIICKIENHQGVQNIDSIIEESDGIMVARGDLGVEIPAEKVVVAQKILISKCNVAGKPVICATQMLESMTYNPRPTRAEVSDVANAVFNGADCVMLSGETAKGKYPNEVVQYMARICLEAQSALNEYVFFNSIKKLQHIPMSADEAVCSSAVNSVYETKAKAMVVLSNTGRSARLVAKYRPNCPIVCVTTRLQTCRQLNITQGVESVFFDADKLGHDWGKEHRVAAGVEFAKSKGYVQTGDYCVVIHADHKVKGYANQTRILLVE
# Phosphoglycerate kinase, glycosomal (Trypanosoma brucei brucei), sequence (P07378 whole entry, looked up): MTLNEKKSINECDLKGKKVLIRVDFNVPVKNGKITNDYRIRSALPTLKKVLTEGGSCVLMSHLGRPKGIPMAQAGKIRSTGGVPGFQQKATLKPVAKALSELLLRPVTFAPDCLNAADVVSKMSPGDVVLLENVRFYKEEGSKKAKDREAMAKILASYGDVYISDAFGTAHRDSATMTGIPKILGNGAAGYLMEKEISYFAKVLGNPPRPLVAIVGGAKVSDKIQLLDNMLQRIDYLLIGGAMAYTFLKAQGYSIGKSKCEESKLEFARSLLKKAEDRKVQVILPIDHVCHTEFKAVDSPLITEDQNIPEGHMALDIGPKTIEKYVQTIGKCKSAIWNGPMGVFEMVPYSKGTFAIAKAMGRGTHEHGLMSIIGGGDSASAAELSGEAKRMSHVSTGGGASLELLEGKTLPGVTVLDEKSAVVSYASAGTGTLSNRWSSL
# Tumor susceptibility gene 101 protein (Homo sapiens), sequence (Q99816 whole entry, looked up, the tested form may be a part): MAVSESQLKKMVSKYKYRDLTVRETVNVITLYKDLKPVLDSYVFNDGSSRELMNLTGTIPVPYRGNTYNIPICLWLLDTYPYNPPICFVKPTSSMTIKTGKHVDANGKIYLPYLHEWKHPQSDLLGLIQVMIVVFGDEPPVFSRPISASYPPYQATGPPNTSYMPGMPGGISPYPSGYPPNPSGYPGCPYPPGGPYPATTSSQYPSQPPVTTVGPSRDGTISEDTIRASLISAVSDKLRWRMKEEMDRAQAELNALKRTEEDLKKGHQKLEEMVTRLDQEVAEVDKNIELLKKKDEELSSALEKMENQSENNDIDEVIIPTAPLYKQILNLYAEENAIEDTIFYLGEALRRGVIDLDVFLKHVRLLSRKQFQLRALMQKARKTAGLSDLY
# Ubiquitin carboxyl-terminal hydrolase 2 (Homo sapiens), sequence (O75604 whole entry, looked up): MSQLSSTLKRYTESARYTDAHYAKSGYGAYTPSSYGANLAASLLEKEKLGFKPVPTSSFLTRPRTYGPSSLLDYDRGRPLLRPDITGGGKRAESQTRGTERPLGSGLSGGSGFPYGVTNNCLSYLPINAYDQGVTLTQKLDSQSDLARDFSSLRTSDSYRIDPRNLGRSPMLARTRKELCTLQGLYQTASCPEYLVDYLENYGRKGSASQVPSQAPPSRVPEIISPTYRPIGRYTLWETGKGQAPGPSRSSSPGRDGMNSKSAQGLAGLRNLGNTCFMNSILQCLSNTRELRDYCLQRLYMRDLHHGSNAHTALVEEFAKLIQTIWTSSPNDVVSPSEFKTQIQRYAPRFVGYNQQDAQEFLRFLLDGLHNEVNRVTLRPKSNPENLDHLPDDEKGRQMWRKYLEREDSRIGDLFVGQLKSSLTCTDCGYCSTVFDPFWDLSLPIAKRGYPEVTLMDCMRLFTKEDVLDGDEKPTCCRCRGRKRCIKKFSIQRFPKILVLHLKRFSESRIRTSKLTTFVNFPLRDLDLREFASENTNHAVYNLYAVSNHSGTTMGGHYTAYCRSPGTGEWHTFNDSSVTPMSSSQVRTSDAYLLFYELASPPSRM
# Peptidyl-prolyl cis-trans isomerase NIMA-interacting 1 (Homo sapiens), sequence (Q13526 whole entry, looked up): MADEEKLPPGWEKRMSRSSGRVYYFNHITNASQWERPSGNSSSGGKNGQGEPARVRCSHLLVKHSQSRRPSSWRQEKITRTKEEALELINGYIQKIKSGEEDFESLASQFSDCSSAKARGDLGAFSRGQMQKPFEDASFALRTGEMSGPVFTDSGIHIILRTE
# Pyruvate kinase PKM (Homo sapiens), sequence (P14618 whole entry, looked up): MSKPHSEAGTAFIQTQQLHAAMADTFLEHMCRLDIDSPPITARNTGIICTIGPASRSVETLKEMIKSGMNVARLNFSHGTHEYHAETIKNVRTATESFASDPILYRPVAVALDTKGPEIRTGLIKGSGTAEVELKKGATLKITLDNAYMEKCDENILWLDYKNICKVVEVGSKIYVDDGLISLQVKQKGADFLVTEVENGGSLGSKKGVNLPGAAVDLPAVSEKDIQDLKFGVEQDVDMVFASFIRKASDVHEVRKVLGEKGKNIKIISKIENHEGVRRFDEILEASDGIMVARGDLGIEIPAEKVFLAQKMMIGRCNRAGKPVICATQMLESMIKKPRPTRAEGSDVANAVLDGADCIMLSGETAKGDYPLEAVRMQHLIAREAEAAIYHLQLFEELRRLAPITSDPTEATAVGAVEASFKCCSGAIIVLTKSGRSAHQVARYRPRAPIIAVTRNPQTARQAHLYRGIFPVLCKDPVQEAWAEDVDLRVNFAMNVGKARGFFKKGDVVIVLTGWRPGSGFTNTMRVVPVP
smiles,measurement,setting,value
CC[N+](CC)(CC)CC,"activity change, negative = inhibition",[1],-0.239% (inactive)
same,"activity change, negative = inhibition",[2],-10.5% (inactive)
same,Potency,[3],> 46 µM (inactive)
same,Potency,[4],> 46 µM (inactive)
same,Potency,[5],inactive
same,Potency,[6],inactive
same,outcome,[7],inactive
same,Potency,[8],inactive
same,Potency,[9],inactive
same,Potency,[10],inactive
same,outcome,[11],inactive
same,outcome,[12],inactive
same,outcome,[13],inactive
same,outcome,[14],inactive
same,Potency,[15],inactive
same,Potency,[16],inactive
same,Potency,[17],inactive
same,outcome,[18],inactive
same,outcome,[19],inactive
same,outcome,[20],inactive
same,outcome,[21],inactive
same,outcome,[22],inactive
same,outcome,[23],inactive
same,outcome,[24],inactive
same,outcome,[25],inactive
same,Potency,[26],inactive
same,Potency,[27],inactive
same,outcome,[28],inactive
same,viability change,[28],-5.41%
same,outcome,[29],inactive
same,Potency,[30],inactive
same,Potency,[31],inactive
